EphB4 ephrin blk: antagonists of human EphB4-ephrin-B2 interaction. EphB4 LBD / TNYL-RAW-Alexa532 peptide, fluorescence polarization. inhibition, % at 7 µM. hit rate 0.15% among 97,000. AID 720;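 active = inhibition above the screen-wide mean inhibition plus 3 SD, cut at about 15% in these data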;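 note: 0% = DMSO wells and 100% = excess unlabeled TNYL-RAW peptide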
CYP2C9 activ: activators of human CYP2C9 | P11712 | recombinant CYP2C9, luciferin-H conversion, luminescence; stronger effect = higher value; factor 1 = untreated enzyme, 0 = blocked | activation factor at 5 µM | hit rate 1.4% among 96,000;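 active = activation factor of 2 or more for CYP2C9 at a 5 µM dose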;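 note: 0 = sulfaphenazole-blocked wells and 1 = vehicle-only wells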
CYP2C19 inhib: blocks human cytochrome P450 2C19; hit rate 21% among 96,000; CYP2C19 Supersomes, luciferin-H EGE luminescence, 30 min; inhibition, % at 5 µM; AID 778; P33261;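 active = CYP2C19 inhibition above a set limit at 5 µM in the primary screen, cut at about 50% in these data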;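 note: plate controls were negative control wells for no effect and 2.5 mM tranylcypromine positive control for full effect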
Target sequence (P33261 whole entry, looked up): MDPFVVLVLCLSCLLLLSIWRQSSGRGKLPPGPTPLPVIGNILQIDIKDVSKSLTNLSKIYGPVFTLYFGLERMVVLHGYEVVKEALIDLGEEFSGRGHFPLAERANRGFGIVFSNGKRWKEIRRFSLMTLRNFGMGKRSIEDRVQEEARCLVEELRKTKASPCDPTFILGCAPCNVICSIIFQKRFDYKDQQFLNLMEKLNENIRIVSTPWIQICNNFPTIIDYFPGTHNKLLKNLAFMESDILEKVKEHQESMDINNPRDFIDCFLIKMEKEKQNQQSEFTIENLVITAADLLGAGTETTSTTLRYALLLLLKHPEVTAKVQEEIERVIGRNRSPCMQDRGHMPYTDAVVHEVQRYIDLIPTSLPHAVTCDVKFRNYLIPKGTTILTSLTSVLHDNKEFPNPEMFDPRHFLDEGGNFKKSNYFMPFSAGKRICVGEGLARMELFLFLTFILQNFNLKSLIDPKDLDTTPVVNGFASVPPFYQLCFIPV
CYP2C19 activ: activators of human cytochrome P450 2C19. P33261. recombinant CYP2C19, luciferin-H EGE luminescence; stronger effect = higher value; 0 = fully inhibited enzyme, 1 = untreated enzyme. activation factor at 5 µM. 96,000 tested, under 10 active;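 active = activation factor of at least 2 at 5 µM in the primary screen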;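 note: 0 = wells with 2.5 mM tranylcypromine and 1 = vehicle-only wells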
CYP2C9 inh: blocks human cytochrome P450 2C9. CYP2C9 Supersomes, luciferin-H conversion, luminescence. hit rate 20% among 96,000. inhibition, % at 5 µM. AID 777;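 active = blocking of liver enzyme CYP2C9 beyond about 50% at 5 µM, limit read from the data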
* = called active by the depositor. Sampled rows, rich in hits. Any-hit rate of the full collection: about 27%.

Screening CC1(C)CC(=O)C2=C(C1)N(Cc1cccnc1)C(=O)C2(NC(=O)c1cccnc1)C(F)(F)F (stereo not drawn) returned EphB4 ephrin blk 8, CYP2C9 activ 1, CYP2C19 inhib 1, CYP2C19 activ 1 and CYP2C9 inh -4.
`CCOC(=O)Cc1csc(NC(=O)CSc2nc3cccnc3n2CC)n1` gave EphB4 ephrin blk -4, CYP2C9 activ 1.3, CYP2C19 inhib 6, CYP2C19 activ 0.9 and CYP2C9 inh -26.
Screening Cc1cc(Nc2ccc(F)cc2)nc(N)n1 returned EphB4 ephrin blk 0, CYP2C9 activ 0.9, CYP2C19 inhib 6, CYP2C19 activ 0.9 and CYP2C9 inh 8.
Screening CCC(C(=O)O)n1nnc(-c2ccc(-c3ccc(OC)cc3)cc2)n1 (stereo not drawn) returned EphB4 ephrin blk -4, CYP2C9 activ 0.7, CYP2C19 inhib 0, CYP2C19 activ 1 and CYP2C9 inh 28.
Screening COc1ccc(-c2nc(C)ncc2N=Nc2ccccc2)cc1 returned EphB4 ephrin blk -7, CYP2C9 activ 0.4, CYP2C19 inhib 13, CYP2C19 activ 0.9 and CYP2C9 inh 61*.
`CCNc1cc(N2CCN(S(=O)(=O)c3ccc4c(c3)CCCC4)CC2)ccc1[N+](=O)[O-]` gave EphB4 ephrin blk 2, CYP2C9 activ 0.7, CYP2C19 inhib 54*, CYP2C19 activ 0.5 and CYP2C9 inh 33.
Screening O=[N+]([O-])c1ccc2c(c1)C(N1CCOCC1)/C(=C/COc1ccc(Cl)cc1Cl)O2 (stereo not drawn) returned EphB4 ephrin blk -15, CYP2C9 activ 0.2, CYP2C19 inhib 45, CYP2C19 activ 0.6 and CYP2C9 inh 77*.
`Cn1nc(C(F)(F)F)c(/C=N/OC(=O)c2ccccc2)c1Cl` gave EphB4 ephrin blk 0, CYP2C9 activ 0.7, CYP2C19 inhib -3, CYP2C19 activ 1 and CYP2C9 inh 29.
Screening CCC(c1nnnn1Cc1ccc(OC)cc1)N(CCCO)Cc1cc2cc3c(cc2[nH]c1=O)OCO3 (stereo not drawn) returned EphB4 ephrin blk 4, CYP2C9 activ 0.5, CYP2C19 inhib 42, CYP2C19 activ 0.6 and CYP2C9 inh 46.
`CC(C(=O)NC1CCCC1)N(C(=O)c1ccc(-c2ccccc2)[nH]1)c1ccccc1F` (stereo not drawn) gave EphB4 ephrin blk 6, CYP2C9 activ 0.4, CYP2C19 inhib 70*, CYP2C19 activ 0.3 and CYP2C9 inh 61*.
`C=CCNC(=O)c1ccc(N(CC=C)S(C)(=O)=O)cc1` gave EphB4 ephrin blk -7.
Screening CCOC(=O)Cc1[nH]nc2c1C(c1cccc(OC)c1OC)C(C#N)=C(N)O2 (stereo not drawn) returned CYP2C9 activ 0.6, CYP2C19 inhib 47, CYP2C19 activ 0.5 and CYP2C9 inh 41.
`c1ccc(CSc2ncn(-c3ccccc3)n2)cc1` gave EphB4 ephrin blk 2, CYP2C9 activ 0.2, CYP2C19 inhib 85*, CYP2C19 activ 0.1 and CYP2C9 inh 79*.
`Cn1cc(S(=O)(=O)N2CCc3ccccc3C2)c(=O)n(C)c1=O` gave EphB4 ephrin blk -5, CYP2C9 activ 1.2, CYP2C19 inhib 20, CYP2C19 activ 0.8 and CYP2C9 inh -16.
CC(C)C(=O)Nc1ccc(NC(=O)c2cccs2)cn1 was read as CYP2C9 activ 0.8, CYP2C19 inhib 10, CYP2C19 activ 0.9 and CYP2C9 inh 25.
O=C(COc1ccc(Cl)cc1)NCc1nnc(SCC(=O)Nc2ccc3c(c2)OCCO3)o1 was read as EphB4 ephrin blk -7.
For O=S(=O)(c1ccc(Cl)cc1)N1CCCC1c1nc(-c2ccc(Cl)cc2)no1 (stereo not drawn) the results were EphB4 ephrin blk -2.
Screening O=S(=O)(NC1CCCC1)c1ccc(S(=O)(=O)NC2CCCC2)cc1 returned CYP2C9 activ 0.1, CYP2C19 inhib 98*, CYP2C19 activ 0 and CYP2C9 inh 86*.
Cc1ccc(OCC(O)Cn2c(NCCc3ccccc3)nc3c2c(=O)[nH]c(=O)n3C)cc1 (stereo not drawn) was read as EphB4 ephrin blk 3, CYP2C9 activ 0.6, CYP2C19 inhib 51*, CYP2C19 activ 0.5 and CYP2C9 inh 42.
Screening COc1ccc(S(=O)(=O)N2Cc3ccccc3CC2C(=O)Nc2ccc3c(c2)OCO3)cc1 (stereo not drawn) returned EphB4 ephrin blk 13, CYP2C9 activ 0.4, CYP2C19 inhib 85*, CYP2C19 activ 0.2 and CYP2C9 inh 62*.
c1ccc(CCNc2ncnc3c2cnn3-c2ccccc2)cc1 was read as EphB4 ephrin blk 3.

Screening results: PubChem BioAssay, several laboratories
